Test results: the supplement of paper PMC10981050
Counter-ions that a name gives are not always drawn.

test system: MOLM14; assay: cell viability relative to vehicle control; higher = less cytotoxic; settings: 10 µM; SRSF2 genotype: SRSF2 wt/wt
Summary of the method: (§1)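 Mutant clones made by CRISPR editing and their isogenic wild-type counterparts, from four leukaemia lines, were exposed to a single 10 µM dose of each library compound for 48 h. The supernatant was then removed and CellTiter-Glo luminescence was read. Viability was reported as percent of the on-plate vehicle control.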

**Q.** For Cc1nc(Nc2n[nH]c3c2CN(C(=O)N[C@H](CN(C)C)c2ccccc2)C3(C)C)c2sccc2n1, which cell viability is on record?
**A.** 0.42%

**Q.** Which cell viability does the source give for Cc1ccccc1C(=O)Nc1ccc(C(=O)N2CCCC(N(C)C)c3ccccc32)cc1 (centres undefined) [Mozavaptan] here?
**A.** 102%

**Q.** NS(=O)(=O)c1cc2c(cc1Cl)N=CNS2(=O)=O [Chlorothiazide] was tested. Which cell viability did it give?
**A.** 97.8%

**Q.** How did the cell viability turn out when CCCn1/c(=N/C(=O)c2cccc(C(N)=O)c2)[nH]c2ccccc21 [Takinib] was run?
**A.** 91%

test system: OCI-AML2; assay: as above; settings: 10 µM; SRSF2 genotype: P95H/wt
Summary of the method: as §1

**Q.** With CC(C)NCC(O)COc1ccc(CCOCC2CC2)cc1 (centres undefined) [Betaxolol hydrochloride (Betoptic)] as the molecule, how does the cell viability read?
**A.** 91.2%

**Q.** Which cell viability does the source give for c1ccc2[nH]c(-c3cscn3)nc2c1 [Thiabendazole] here?
**A.** 93.6%

**Q.** Which cell viability does the source give for Cc1c[nH]c(C=C2C(=O)Nc3ccccc32)c1CCC(=O)O here?
**A.** 54.2%

**Q.** For C[C@H](NC(=O)CCc1nc2ccccc2c(=O)[nH]1)c1ccccc1, which cell viability is on record?
**A.** 105%

**Q.** How did the cell viability turn out when C=CC(=O)N1C[C@H](Nc2ncnc3[nH]ccc23)CC[C@@H]1C was run?
**A.** 86.8%

**Q.** For CC(=O)Nc1ccc(C(=O)Nc2ccccc2N)cc1 [CI994 (Tacedinaline)], which cell viability is on record?
**A.** 24.3%

**Q.** For N#Cc1c(NC(=O)c2cccc3ccccc23)sc2c1CCCC2 [JNK inhibitor IX], which cell viability is on record?
**A.** 8.78%

**Q.** For CNC(=O)c1cc(COc2nnc(Nc3ccc(Cl)cc3)c3ccoc23)ccn1 [Telatinib (BAY 57-9352)], which cell viability is on record?
**A.** 90.6%

**Q.** With Cn1c(N2CCCCS2(=O)=O)nc(C(=O)NCc2ccc(F)cc2)c(O)c1=O as the molecule, how does the cell viability read?
**A.** 112%

**Q.** CCC[C@@H]1C[C@@H](C(=O)N[C@@H]([C@H]2O[C@H](SC)[C@H](O)[C@@H](O)[C@H]2O)[C@H](C)Cl)N(C)C1 [Clindamycin HCl] was tested. Which cell viability did it give?
**A.** 83.9%
